In ChEMBL document CHEMBL2218924, “A broad activity screen in support of a chemogenomic map for kinase signalling research and drug discovery” (Biochem J, 2013):

Legend:
[1] = biological target: Tyrosine-protein kinase SYK (Homo sapiens) (UniProt P43405); details: at 10 µM
[2] = biological target: T1, Mitogen-activated protein kinase kinase kinase 7 (Homo sapiens) (UniProt O43318); details: at 1 µM
T1 sequence (whole entry): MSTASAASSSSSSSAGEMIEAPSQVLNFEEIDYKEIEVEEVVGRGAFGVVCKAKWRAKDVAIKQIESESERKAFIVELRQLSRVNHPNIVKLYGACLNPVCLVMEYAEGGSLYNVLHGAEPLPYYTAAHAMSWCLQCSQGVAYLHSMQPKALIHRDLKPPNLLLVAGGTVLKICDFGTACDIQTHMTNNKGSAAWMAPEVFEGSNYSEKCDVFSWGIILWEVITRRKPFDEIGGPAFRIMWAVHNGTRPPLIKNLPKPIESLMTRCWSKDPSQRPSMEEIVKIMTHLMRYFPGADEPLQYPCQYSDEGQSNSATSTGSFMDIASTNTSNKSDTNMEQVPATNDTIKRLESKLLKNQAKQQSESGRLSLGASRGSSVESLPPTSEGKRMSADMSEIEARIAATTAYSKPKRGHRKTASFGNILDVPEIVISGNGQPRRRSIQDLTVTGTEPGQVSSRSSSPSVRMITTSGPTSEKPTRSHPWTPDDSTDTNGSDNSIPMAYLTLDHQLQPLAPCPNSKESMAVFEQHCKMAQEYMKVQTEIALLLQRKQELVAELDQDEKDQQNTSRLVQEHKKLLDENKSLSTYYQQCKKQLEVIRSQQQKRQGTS

[3] = biological target: T1, Mitogen-activated protein kinase kinase kinase 7 (Homo sapiens); details: at 10 µM
[4] = biological target: T2, Serine/threonine-protein kinase TAO1 (Homo sapiens) (UniProt Q7L7X3); details: at 1 µM
T2 sequence (whole entry): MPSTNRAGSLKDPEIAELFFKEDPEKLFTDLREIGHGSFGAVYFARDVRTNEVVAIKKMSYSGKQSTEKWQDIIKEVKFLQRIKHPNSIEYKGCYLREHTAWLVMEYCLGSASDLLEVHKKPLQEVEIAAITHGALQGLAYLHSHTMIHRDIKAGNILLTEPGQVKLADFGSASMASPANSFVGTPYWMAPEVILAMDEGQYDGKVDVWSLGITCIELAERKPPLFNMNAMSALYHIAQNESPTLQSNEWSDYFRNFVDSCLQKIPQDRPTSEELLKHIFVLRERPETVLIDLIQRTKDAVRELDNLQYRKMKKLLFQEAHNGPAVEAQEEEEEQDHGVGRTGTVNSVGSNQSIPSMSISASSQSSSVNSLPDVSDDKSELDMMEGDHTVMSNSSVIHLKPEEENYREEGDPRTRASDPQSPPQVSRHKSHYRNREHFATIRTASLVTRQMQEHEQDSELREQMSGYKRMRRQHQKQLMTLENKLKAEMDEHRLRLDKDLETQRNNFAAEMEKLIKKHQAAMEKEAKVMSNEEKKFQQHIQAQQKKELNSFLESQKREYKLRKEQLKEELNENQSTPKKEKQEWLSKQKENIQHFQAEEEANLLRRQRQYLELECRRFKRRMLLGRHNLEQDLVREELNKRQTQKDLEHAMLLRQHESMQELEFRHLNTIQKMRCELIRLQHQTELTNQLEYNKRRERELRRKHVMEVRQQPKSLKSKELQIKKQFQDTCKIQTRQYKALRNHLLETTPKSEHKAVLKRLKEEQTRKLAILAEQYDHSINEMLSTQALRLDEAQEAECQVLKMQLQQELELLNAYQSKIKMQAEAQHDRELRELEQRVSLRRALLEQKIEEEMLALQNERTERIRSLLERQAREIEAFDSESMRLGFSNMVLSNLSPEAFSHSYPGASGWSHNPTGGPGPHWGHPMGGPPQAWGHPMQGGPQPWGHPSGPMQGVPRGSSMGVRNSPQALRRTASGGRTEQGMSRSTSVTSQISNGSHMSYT

[5] = biological target: T2, Serine/threonine-protein kinase TAO1 (Homo sapiens); details: at 10 µM
[6] = biological target: T3, Serine/threonine-protein kinase TAO2 (Homo sapiens) (UniProt Q9UL54); details: at 1 µM
T3 sequence (whole entry): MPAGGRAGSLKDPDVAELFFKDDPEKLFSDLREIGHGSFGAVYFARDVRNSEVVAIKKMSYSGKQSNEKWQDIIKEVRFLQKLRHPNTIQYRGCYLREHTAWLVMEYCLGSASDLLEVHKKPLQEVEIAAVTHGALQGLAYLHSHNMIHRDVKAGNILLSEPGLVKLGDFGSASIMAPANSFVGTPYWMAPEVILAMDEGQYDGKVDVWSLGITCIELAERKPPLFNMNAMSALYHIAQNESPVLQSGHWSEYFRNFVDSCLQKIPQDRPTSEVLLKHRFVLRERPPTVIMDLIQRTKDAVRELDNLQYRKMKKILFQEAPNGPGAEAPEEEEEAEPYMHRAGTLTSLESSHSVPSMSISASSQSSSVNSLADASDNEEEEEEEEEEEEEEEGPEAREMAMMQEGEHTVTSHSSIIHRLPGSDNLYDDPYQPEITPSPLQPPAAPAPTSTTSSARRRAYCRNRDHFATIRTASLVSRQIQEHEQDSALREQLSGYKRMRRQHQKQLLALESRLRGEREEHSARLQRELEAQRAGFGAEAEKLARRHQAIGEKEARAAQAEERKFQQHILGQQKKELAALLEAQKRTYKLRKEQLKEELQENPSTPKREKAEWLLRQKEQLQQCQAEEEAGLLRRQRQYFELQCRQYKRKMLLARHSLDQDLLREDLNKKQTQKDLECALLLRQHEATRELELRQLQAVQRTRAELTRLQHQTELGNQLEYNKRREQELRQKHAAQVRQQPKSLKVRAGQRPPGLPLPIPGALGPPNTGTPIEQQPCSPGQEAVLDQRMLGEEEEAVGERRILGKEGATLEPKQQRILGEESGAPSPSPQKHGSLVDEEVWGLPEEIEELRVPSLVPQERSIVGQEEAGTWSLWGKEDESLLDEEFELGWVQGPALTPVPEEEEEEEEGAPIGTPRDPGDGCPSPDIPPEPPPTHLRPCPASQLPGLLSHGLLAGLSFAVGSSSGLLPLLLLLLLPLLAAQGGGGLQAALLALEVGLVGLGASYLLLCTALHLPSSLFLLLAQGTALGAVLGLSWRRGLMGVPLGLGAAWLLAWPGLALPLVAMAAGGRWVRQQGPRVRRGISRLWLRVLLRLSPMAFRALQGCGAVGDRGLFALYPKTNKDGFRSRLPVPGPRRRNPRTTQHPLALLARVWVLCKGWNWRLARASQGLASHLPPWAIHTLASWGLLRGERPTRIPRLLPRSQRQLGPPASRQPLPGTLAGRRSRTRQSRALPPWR

[7] = biological target: T3, Serine/threonine-protein kinase TAO2 (Homo sapiens); details: at 10 µM
[8] = biological target: T4, Serine/threonine-protein kinase TAO3 (Homo sapiens) (UniProt Q9H2K8); details: at 1 µM
T4 sequence (whole entry): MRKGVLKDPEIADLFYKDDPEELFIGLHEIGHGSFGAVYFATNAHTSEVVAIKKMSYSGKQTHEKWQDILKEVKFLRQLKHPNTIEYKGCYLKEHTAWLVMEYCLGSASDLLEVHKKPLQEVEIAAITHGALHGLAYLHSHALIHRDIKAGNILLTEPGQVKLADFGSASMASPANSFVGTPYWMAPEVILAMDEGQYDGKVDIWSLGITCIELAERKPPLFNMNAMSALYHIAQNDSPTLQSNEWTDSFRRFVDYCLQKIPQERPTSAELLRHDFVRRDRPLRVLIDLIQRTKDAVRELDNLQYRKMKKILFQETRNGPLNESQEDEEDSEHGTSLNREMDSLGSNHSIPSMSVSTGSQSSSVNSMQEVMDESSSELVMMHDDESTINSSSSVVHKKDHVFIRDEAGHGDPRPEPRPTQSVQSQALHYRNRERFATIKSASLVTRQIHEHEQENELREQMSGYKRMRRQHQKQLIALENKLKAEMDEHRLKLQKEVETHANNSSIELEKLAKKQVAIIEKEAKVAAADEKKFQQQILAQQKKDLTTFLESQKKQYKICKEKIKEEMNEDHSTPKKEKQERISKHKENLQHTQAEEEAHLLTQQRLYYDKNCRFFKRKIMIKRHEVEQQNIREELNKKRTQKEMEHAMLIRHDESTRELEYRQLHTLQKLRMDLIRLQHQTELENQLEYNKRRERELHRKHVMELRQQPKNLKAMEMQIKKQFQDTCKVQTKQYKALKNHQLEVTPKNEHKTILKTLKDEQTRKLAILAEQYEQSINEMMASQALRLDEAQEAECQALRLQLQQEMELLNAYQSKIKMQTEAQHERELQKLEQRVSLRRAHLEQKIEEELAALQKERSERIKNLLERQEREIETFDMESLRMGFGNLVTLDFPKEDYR

[9] = biological target: T4, Serine/threonine-protein kinase TAO3 (Homo sapiens); details: at 10 µM
[10] = biological target: T5, Serine/threonine-protein kinase TBK1 (Homo sapiens) (UniProt Q9UHD2); details: at 1 µM
T5 sequence (whole entry): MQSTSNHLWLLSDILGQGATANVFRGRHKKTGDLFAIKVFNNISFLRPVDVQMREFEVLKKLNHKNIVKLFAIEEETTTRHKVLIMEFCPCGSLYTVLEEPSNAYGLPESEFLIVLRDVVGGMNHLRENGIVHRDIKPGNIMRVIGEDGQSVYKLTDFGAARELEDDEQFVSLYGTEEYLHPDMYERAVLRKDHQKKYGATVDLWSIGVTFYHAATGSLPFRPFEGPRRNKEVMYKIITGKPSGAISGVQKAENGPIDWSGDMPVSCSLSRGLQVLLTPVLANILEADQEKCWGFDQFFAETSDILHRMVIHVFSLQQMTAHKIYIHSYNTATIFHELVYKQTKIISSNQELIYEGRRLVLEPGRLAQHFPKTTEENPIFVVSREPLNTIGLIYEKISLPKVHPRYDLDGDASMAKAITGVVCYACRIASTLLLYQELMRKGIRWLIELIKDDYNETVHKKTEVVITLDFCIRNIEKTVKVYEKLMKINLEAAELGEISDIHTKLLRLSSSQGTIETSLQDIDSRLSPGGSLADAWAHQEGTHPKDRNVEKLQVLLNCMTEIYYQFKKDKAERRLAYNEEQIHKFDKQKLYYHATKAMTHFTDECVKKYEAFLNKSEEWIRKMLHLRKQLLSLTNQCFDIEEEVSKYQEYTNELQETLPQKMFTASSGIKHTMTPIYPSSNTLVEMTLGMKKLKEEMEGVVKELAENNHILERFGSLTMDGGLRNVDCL

## Cc1ccc(NC2=CC(=O)c3sc(C)nc3C2=O)cc1
[1]
  residual activity: 113%
[2]
  residual activity: 86%
[3]
  residual activity: 89%
[4]
  residual activity: 91%
[5]
  residual activity: 77%
[6]
  residual activity: 95%
[7]
  residual activity: 88%
[8]
  residual activity: 94%
[9]
  residual activity: 93%
[10]
  residual activity: 77%
